Measured values as given in PubChem BioAssay AID1851 (National Center for Advancing Translational Sciences (NCATS), 2009).
Several values for one entry are separate records, joined by “and”; a condition that tells them apart may be missing. Identical values can stand only once. Among all 16,000 compounds or so, about 2,600 (16%) were called active. Inconclusive results (about 20%) are left out. Only a sample is shown. A number with no mark means an inactive call. The call rests on the fitted dose curve; in most records, active means well fitted curve in the direction sought with a large enough effect; inconclusive means small, poorly fitted or top-dose-only effect, or effect the other way; inactive means no such curve, though single readings can be large or run the other way.

Target: Cytochrome P450 2D6 (Homo sapiens) (UniProt P10635)
Assay: Cytochrome panel assay with activity outcomes
Details: recombinant CYP, pro-luciferin dealkylation, luminescence, p450-cyp2d6; series mostly up to 57.1 µM; activity, negative = inhibition: at the top concentration
On the % scale 0 is the no-effect control and ±100 the full control effect.

Sequence of Cytochrome P450 2D6 (Homo sapiens) (P10635 whole entry, looked up): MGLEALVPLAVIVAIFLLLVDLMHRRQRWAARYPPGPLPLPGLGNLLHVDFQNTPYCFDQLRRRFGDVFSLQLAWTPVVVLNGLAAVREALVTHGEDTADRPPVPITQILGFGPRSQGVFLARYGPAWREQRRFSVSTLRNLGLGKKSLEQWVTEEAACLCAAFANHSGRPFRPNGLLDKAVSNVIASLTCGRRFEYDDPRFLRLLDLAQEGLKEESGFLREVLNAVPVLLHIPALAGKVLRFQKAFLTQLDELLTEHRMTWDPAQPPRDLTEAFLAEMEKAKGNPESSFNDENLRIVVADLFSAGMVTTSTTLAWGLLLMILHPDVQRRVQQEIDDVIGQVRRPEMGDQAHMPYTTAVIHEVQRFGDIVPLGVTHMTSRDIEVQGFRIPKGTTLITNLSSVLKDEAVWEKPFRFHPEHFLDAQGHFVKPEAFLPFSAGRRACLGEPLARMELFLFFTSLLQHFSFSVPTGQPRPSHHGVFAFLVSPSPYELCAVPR

SMILES | activity, negative = inhibition | AC50
CN1CCN(c2ncc3ncc(=O)n(C[C@H]4CCCO4)c3n2)CC1 | 3.47% | –
CN(C)CC/C=C1\c2ccccc2COc2ccccc21 | – | 15.8 µM (active) and 3.16 µM (active) and 3.98 µM (active)
C[C@@H](CSC(=N)N)C(N)=O | 4.14% [at 11.4 µM] | –
CCCCNC(=O)C(=O)NC(C)CCc1ccccc1 (centres undefined) | 26.5% | –
CN(C)C[C@H]1CCC2=C(C1=O)C(c1ccc(Cl)c(Cl)c1)C1=C(CC[C@H](CN(C)C)C1=O)O2 | -12.4% [at 11.4 µM] | –
Clc1ccc(Nc2ncn[nH]2)cc1 | 11% | –
CCCCN(C(=O)Nc1ccc(OCC)cc1)C1CCN(C(C)=O)CC1 | 17.3% | –
CS(=O)(=O)Nc1cccc(-c2ccc3ncnc(N4CCOCC4)c3c2)c1 | -6.5% | –
CN(C)c1ncc2nc(-c3ccccc3)c(=O)n(CCc3ccccc3)c2n1 | -2.25% | –
Cc1ccc(CS(=O)(=O)CCC(=O)NCc2ccccn2)cc1 | 2.91% | –
CCN(CCO)Cc1csc2cccc(Br)c12 | – | 15.8 µM (active)
COc1cccc(-c2cc(NCc3ccccc3)ncn2)c1 | – | 12.6 µM (active)
CN(C)C[C@H]1CCC[C@@H](CN(C)C)C1=O | -1.21% [at 11.4 µM] | –
COc1ccc(CCNC(=O)c2ccc3c(=O)n(Cc4ccco4)c(=S)[nH]c3c2)cc1OC | -1.94% | –
O=C(O)c1cc(S(=O)(=O)N2CCCCC2)ccc1F | 7.06% | –
CC(=O)N1CCC2(CC1)CN(c1ccccc1)C2 | 3.1% | –
COCc1c(C(=O)OCC(=O)N2c3ccccc3NC(=O)C2(C)C)oc2ccccc12 | 9.74% | –
CCOC(=O)c1c(NC(=S)Nc2ccccc2)sc2c1CCN(CCc1ccccc1)C2 | – | 0.0708 µM (active)
Cc1nnc(N(C)C(=O)c2ccccn2)s1 | -0.12% | –
CC(C(=O)NC1CCCC1)N(C(=O)c1snc(C(N)=O)c1N)c1ccc2c(c1)OCCO2 (centres undefined) | – | 14.1 µM (active)
COc1ccccc1CNc1ccnc(-c2ccc(N(C)C)cc2)n1 | – | 0.501 µM (active)
CCCC[C@H](CC)CN1CN(C[C@@H](CC)CCCC)CC(C)(N)C1 | – | 1.26 µM (active)
Brc1ccc([C@H]2CN3CCSC3=N2)cc1 | -14.8% | –
CC(=O)c1cccc(NC(=O)Oc2ccccc2)c1 | -0.0879% | –
CCOC(=O)N1CCN(c2nc(-c3cccs3)cc(C(F)(F)F)n2)CC1 | -26.9% | –
Cc1ccc(CS(=O)(=O)CCC(=O)NCCCOC(C)C)cc1 | 10.1% | –
CCOC(=O)N/N=C1/C[C@@H](O)[C@@H](O)[C@@H]2[C@@H]3C(=O)N(C4CCCCC4)C(=O)[C@H]3CC[C@H]12 | -11.9% [at 11.4 µM] | –

SMILES | activity, negative = inhibition | AC50
COc1ccccc1CNS(=O)(=O)c1ccc2[nH]cc(C(=O)O)c(=O)c2c1 | 11.4% | –
CS(=O)(=O)Nc1ccc([N+](=O)[O-])cc1OC1CCCCC1 | – | 0.0501 µM (active)
N#Cc1c(N2CCN(C(=O)c3ccccc3Cl)CC2)nc(-c2ccccc2)c2c1CCCC2 | -17.9% | –
C=CCNC(=O)c1ccc(Cn2c(=S)[nH]c3cc4c(cc3c2=O)OCO4)cc1 | 8.13% | –
COc1ccc(COC(=O)N/N=C2/C[C@@H](O)[C@@H](O)[C@@H]3[C@@H]4C(=O)N([C@@H](C)c5ccccc5)C(=O)[C@H]4CC[C@H]23)cc1 | -3.9% [at 11.4 µM] | –
O=c1c(-c2cc(F)cc(F)c2)nc2cncnc2n1-c1ccccc1 | -2.63% | –
c1cncc(-c2nccc(NCc3cccs3)n2)c1 | – | 0.631 µM (active)
CCCOc1ccc(/C=C/C(=O)Nc2ccc([N+](=O)[O-])cc2C)cc1OC | 3.41% | –
Clc1ccc(-c2nnc(-c3ccccc3)c(N3CCSCC3)n2)cc1 | -13% | –
COC(=O)[C@H](C)NC(=O)C/C=C\[C@@H](C)[C@H]1C=C[C@H](O)[C@@H](CO)O1 | 3.59% [at 11.4 µM] | –
CC(=O)N1CCC2(CCCN(Cc3ccccc3)C2)CC1 | – | 2.51 µM (active)
Nc1cccc2cc(S(=O)(=O)Nc3ccc(C(=O)O)cc3)ccc12 | 4.25% [at 11.4 µM] | –
COc1ccccc1OCCn1cc(C(=O)c2ccco2)c2ccccc21 | -27.9% | –
CC(=O)c1c(C(C)=O)c(C)n(NC(=O)c2ccncc2)c1C | 5.58% | –
CCOC(=O)CCN1C(=O)[C@H]2[C@@H]3[C@H](O)[C@H](O)CC(=O)[C@H]3CC[C@H]2C1=O | -6.39% [at 11.4 µM] | –
Cc1csc(NC(=O)CCNS(=O)(=O)c2ccc3c(c2)c(=O)n(C)c(=O)n3C)n1 | -6.75% | –
O=C1[C@H]2[C@H]3[C@H](O)[C@H](O)C/C(=N/OC[C@@H](O)COCc4ccco4)[C@@H]3CC[C@@H]2C(=O)N1Cc1ccc2c(c1)OCO2 | 0.398% [at 11.4 µM] | –
O=C(O)C12CC3(C(=O)O)CC(C(=O)O)(CC(C(=O)O)(C1)C3=O)C2=O | -4.61% [at 11.4 µM] | –
Cc1cc(CNC(=O)[C@H]2C[C@@H]2[C@H](NP(=O)(c2ccccc2)c2ccccc2)c2ccccc2)nn1C | 0.567% | –
Cc1ccc(SCC(=O)Nc2cccc(NC(=O)c3ccco3)c2)cc1 | – | 20 µM (active)
Cc1cc(/C=C2\SC(=S)NC2=O)c(C)n1C | -6.16% | –
CN1CCc2[nH]nc(-c3n[nH]c4c3CN(C)CC4)c2C1 | 11.7% [at 11.4 µM] | –
CCn1c(O)c(/C=C2\C=Nc3ccccc32)sc1=Nc1ccc(C)cc1 | -22% | –
Cc1noc(C)c1-c1nccc(N2CCN(C)CC2)n1 | -12.7% | –
COc1ccc(-c2cc(C3CCN(c4ccc(C(C)=O)cc4[N+](=O)[O-])CC3)[nH]n2)cc1 | -6.96% | –
Cc1cc2c(cc1C)-c1nnc(-c3ccc4ccccc4n3)n1C(C)(C)C2 | 15.6% | –
Nc1ncnc2c1ncn2[C@H]1O[C@@H](C(=O)OCCO)[C@@H](O)[C@H]1O | 17% [at 11.4 µM] | –

SMILES | activity, negative = inhibition | AC50
CCCn1c(=O)c2[nH]c(C3CCCC3)nc2n(CCC)c1=O | -6.79% | –
C[C@@]1(O)CCOC(=O)C1 | -3.8% [at 25.6 µM] | –
CCOC(=O)CCN1C(=O)[C@H]2[C@H]3[C@H](O)[C@H](O)C/C(=N/O[C@@H]4O[C@@H](COC(C)=O)[C@@H](OC(C)=O)[C@@H](OC(C)=O)[C@H]4OC(C)=O)[C@@H]3CC[C@@H]2C1=O | – | 3.16 µM (active)
CN[C@@H]1[C@H](O[C@H]2[C@@H](O[C@@H]3[C@@H](O)[C@@H](O)[C@@H](N=C(N)N)[C@@H](O)[C@@H]3N=C(N)N)O[C@@H](C)[C@]2(O)CO)O[C@H](CO)[C@@H](O)[C@@H]1O | 6.76% [at 25.6 µM] | –
CCOc1cc(/C=N/NC(=O)c2cc(C)[nH]n2)ccc1OC(=O)c1ccc([N+](=O)[O-])cc1 | -2.27% | –
CC[N+](CC)(CC(=O)Nc1c(C)cccc1C)Cc1ccccc1 | – | 0.00794 µM (active)
O=C(O)CN(CCOCCOCCN(CC(=O)O)CC(=O)O)CC(=O)O | – | inactive
CC[N+](C)(CC)CCOC(=O)C1c2ccccc2Oc2ccccc21 | – | 3.98 µM (active)
O=C(O)CCC(=O)N1CCc2cc(S(=O)(=O)NCc3cccs3)ccc21 | -0.0327% | –
OC[C@@H]1O[C@@H](N2CCN([C@@H]3O[C@@H](CO)[C@@H](O)[C@H](O)[C@H]3O)CC2)[C@@H](O)[C@H](O)[C@H]1O | -3.98% [at 11.4 µM] | –
Cc1cc(-c2ccc(Cl)cc2)oc(=O)c1NC(=O)c1ccccc1 | -25.3% | –
COc1ccc(O[C@H]2C=C[C@@H](c3ccccc3)O[C@@H]2CO/N=C\[C@@H](C)[C@H](OCc2ccccc2)C(C)C)cc1 | 8.39% [at 11.4 µM] | –
c1cncc(CNc2ncn[nH]2)c1 | 5.73% [at 11.4 µM] | –
C[C@H]1C[C@H]2[C@H]3CCC4=CC(=O)C=C[C@@]4(C)[C@]3(F)[C@H](O)C[C@]2(C)[C@@]1(O)C(=O)COP(=O)(O)O | 2.95% [at 11.4 µM] | –
Cc1ccc(C)c(S(=O)(=O)NCc2ccc(C(=O)N3CCC(Cc4ccccc4)CC3)cc2)c1 | -14.3% | –
COc1cccc([C@@H]2Oc3ccc(OC)cc3/C(=N/OC[C@@H](C)[C@H](OCc3ccccc3)C(C)C)[C@@H]2O)c1 | 0.0498% [at 11.4 µM] | –
CO[C@H]1COC(=O)[C@@H](Cc2ccccc2)NC(=O)[C@@H](C)COC(=O)C/C=C\[C@@H]1C | 2.58% [at 11.4 µM] | –
CC(C)Sc1cc(N2CCOCC2)nc(-c2ccc(Cl)cc2)n1 | 10.4% | –
CC#CCCCC(=O)Nc1ccc(C(=O)O)cc1 | 14.3% | –
COc1ccc(NC(=O)CSc2nc(-c3ccc(C)cc3)cc(C(F)(F)F)c2C#N)cc1 | 15.8% | –
CCOC(=O)N/N=C1/C[C@@H](O)[C@@H](O)[C@@H]2[C@@H]3C(=O)N(CC)C(=O)[C@H]3CC[C@H]12 | -3.76% [at 11.4 µM] | –
N[C@H](C(=O)O)C1[C@H](C(=O)O)[C@H]1C(=O)O (some centres undefined) | – | 7.94 µM (active)
Cc1ccc(C)c(NC(=O)Cn2c([N+](=O)[O-])cnc2C)c1 | -13.2% | –
CN(C)c1ccc(NC(=O)c2cccc(N3C(=O)C4C5C=CC(C5)C4C3=O)c2)cc1 (centres undefined) | -1.14% | –
Cc1cc2ccccn2c1C(=O)c1nc(N2CCOCC2)ncc1Cl | -6.91% | –
